# Experimental data from the supplement of paper PMC13380429.
# Tested on: Vero E6 infected with SARS-CoV-2
# Test: morphology score (similarity to uninfected cells); higher = more like uninfected cells
# Conditions: 24 h
row,Compound,morphology score
1,CC1=NN(c2ccc(C)c(C)c2)C(=O)/C1=N\Nc1cccc(-c2cccc(C(=O)O)c2)c1O [eltrombopag] (10 µM),0.143
2,CN(C)Cc1c(C(=O)NCCOc2ccc(C(=O)NO)cc2)oc2ccccc12 (10 µM),-0.197
3,CC(=O)Oc1ccccc1C(=O)Oc1ccccc1C(=O)O [acetylsalicylsalicylic-acid] (10 µM),0.0259
4,C[C@@H]1C(=O)O[C@H]2C[C@@]34[C@H]5C[C@@H](C(C)(C)C)[C@]36[C@@H](OC(=O)[C@@H]6O)O[C@@]4(C(=O)O5)[C@]21O [Ginkgolide A] (10 µM),-0.0141
5,Cn1c(Nc2ccc(C(F)(F)F)cc2)nc2cc(Oc3ccnc(-c4ncc(C(F)(F)F)[nH]4)c3)ccc21 (10 µM),-0.041
6,N#Cc1ccc(COC[C@H]2O[C@@H](n3c(NCc4ccc(Cl)c(Cl)c4)nc4c(N)ncnc43)[C@H](O)[C@@H]2O)cc1 (10 µM),0.0983
7,COc1ccc(O)cc1 [mequinol] (10 µM),-0.0349
8,O=C(c1ccccc1)C(O)c1ccccc1 (configuration not stated) [benzoin] (10 µM),-0.114
9,O=C1OC(CN2CCOCC2)CN1/N=C/c1ccc([N+](=O)[O-])o1 (configuration not stated) [furaltadone] (10 µM),0.0402
10,Cc1ccccc1/N=N/c1ccc(NC(=O)c2ccnn2C)c(C)c1 (10 µM),-0.087
11,O=[N+]([O-])c1cccc2c(Br)n[nH]c12 [3-bromo-7-nitroindazole] (10 µM),0.0979
12,Cc1cc(-c2ccc(/N=N/c3ccc4c(S(=O)(=O)O)cc(S(=O)(=O)O)c(N)c4c3O)c(C)c2)ccc1/N=N/c1ccc2c(S(=O)(=O)O)cc(S(=O)(=O)O)c(N)c2c1O [evans-blue] (0.833333 µM),-0.0473
13,CC(=O)O[C@@H]1CC[C@@]2(C)[C@@H](CC[C@]3(C)[C@@H]2C(=O)C=C2[C@@H]4[C@@H](C)[C@H](C)CC[C@]4(C)CC[C@]23C)[C@@]1(C)C(=O)O [acetyl-11-keto-beta-boswellic-acid] (10 µM),0.104
14,COc1cc2ncnc(Nc3ccc(F)c(Cl)c3)c2cc1NC(=O)/C=C/CN1CCCCC1 [dacomitinib] (0.833333 µM),-0.0483
15,CCCn1cnc2c1c(=O)n(CCCCC(C)=O)c(=O)n2C [propentofylline] (10 µM),0.065
16,C[C@H](NCc1ccc(OCc2cccc(F)c2)cc1)C(N)=O [safinamide] (10 µM),-0.052
17,CC[C@]12C=CCN3CC[C@@]4(c5cc([C@@]6(C(=O)OC)C[C@@H]7C[C@@H](C(C)(F)F)CN(Cc8c6[nH]c6ccccc86)C7)c(OC)cc5N(C)[C@H]4[C@@](O)(C(=O)OC)[C@@H]1OC(C)=O)[C@@H]32 [Vinflunine Ditartrate] (10 µM),-0.12
18,CN[C@@H]1[C@@H](O[C@H]2O[C@H](CO)[C@@H](N)[C@H](O)[C@H]2O)O[C@H]2C[C@@H](N)[C@@H](O[C@H]3[C@H](O)[C@@H](O)[C@H](N)C[C@@H]3N)O[C@@H]2[C@@H]1O [apramycin] (10 µM),0.0655
19,NCCCC[C@H](N[C@@H](CCc1ccccc1)C(=O)O)C(=O)N1CCC[C@H]1C(=O)O [lisinopril] (10 µM),0.0957
20,COc1ncc(-c2ccc3nccc(-c4ccnnc4)c3c2)cc1NS(=O)(=O)c1ccc(F)cc1F (0.833333 µM),-0.0933
21,CCCC(=O)O[C@]1(C(=O)CCl)[C@@H](C)C[C@H]2[C@@H]3CCC4=CC(=O)C=C[C@]4(C)[C@@]3(F)C(=O)C[C@@]21C [clobetasone-butyrate] (10 µM),0.344
22,CCNC(=O)NS(=O)(=O)c1sc(CC(C)C)cc1-c1ccc(Cn2c(-c3ccccc3)nc(OC)c2C=O)cc1 (10 µM),0.159
23,Oc1ccnc2cc(Cl)ccc12 [chloroxoquinoline] (10 µM),0.159
24,CS(=O)(=O)c1ccc(-c2cn3ccccc3n2)cc1 [zolimidine] (10 µM),0.211
25,Cc1ccc2c(N3CCN(CCc4cccc(N5CCNC5=O)c4)CC3)cccc2n1 (10 µM),0.325
26,Cc1ccc(S(=O)(=O)OCC(=O)Nc2ccc(C(=O)O)c(O)c2)cc1 [STAT3-inhibitor-VI] (10 µM),0.0369
27,CC[C@]1(O)C[C@@H]2CN(CCc3c([nH]c4ccccc34)[C@@](C(=O)OC)(c3cc4c(cc3OC)N(C)[C@H]3[C@@](O)(C(=O)OC)[C@H](OC(C)=O)[C@]5(CC)C=CCN6CC[C@]43[C@@H]65)C2)C1 [Vinblastine (sulfate)] (0.833333 µM),-0.0326
